This is part of a sample that, as a whole, favours compounds with a hit. Of some 83,000 tested, about 20% had one in any assay.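 Single-concentration screen, 48 h exposure, 96-well plates. Endpoint: percent growth. Below 10 = active.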 Values without a mark were called inactive. The source made the active and inactive calls.

The values that follow come from PubChem BioAssay (NCI).

Common to all, as to assay: NCI-60 one-dose screen, 48 h (100 = growth as untreated, 0 = no growth, -100 = all killed)
What all share (conditions): 10 µM unless noted

The subject of experiment [1] is SR leukemia.
Experiment [2] concerns RPMI-8226 leukemia.
For experiment [3], the system named is OVCAR-8 ovarian.
In experiment [4] the test system is OVCAR-5 ovarian.
Experiment [5] deals with OVCAR-4 ovarian.
The test system of experiment [6] is SK-OV-3 ovarian.
For experiment [7], the system named is IGROV1 ovarian.
For experiment [8], the system named is OVCAR-3 ovarian.
Experiment [9] has as its system HS 578T breast.
Experiment [10] deals with NCI/ADR-RES ovarian.
Experiment [11] deals with T-47D breast.
For experiment [12], the system named is BT-549 breast.
Experiment [13] deals with MDA-MB-435 melanoma.
Experiment [14] relates to SW-620 colon.
The test system of experiment [15] is MCF7 breast.
The subject of experiment [16] is HCT-116 colon.
Experiment [17] has as its system HCC-2998 colon.
In experiment [18] the test system is KM12 colon.

With `CNC(=S)NNC(=O)C1CC1`, the growth is 67.5% in [1]; 98.9% in experiment [2]; 94.7% in experiment [3]; 107% in experiment [4]; 113% in [5]; 105% in experiment [6]. In addition, the growth in [7] is 118%; in experiment [8], 116%; in [9], 112%; in experiment [10], 110%; in [11], 104%; in experiment [12], 92.1%. The growth in experiment [13] was 114%; in experiment [14], 112%; in experiment [15], 96.9%; in experiment [16], 101%; in [17], 110%; in experiment [18] it was 109%.
As to `C=CCSc1n[nH]c(-c2cccs2)n1`, the growth in experiment [1] is 91%; in experiment [2], 103%; in [3] it was 102%; in experiment [4] it was 98.2%; in experiment [5], 107%; in [6] it was 110%. Further, the growth in experiment [7] is 15.8%; in [8], 115%; in experiment [9], 101%; in experiment [10] it was 102%; in experiment [11] it was 94.8%; in [12], 99.5%. The growth in experiment [13] is 106%; in experiment [14] it was 102%; in experiment [15] it was 101%; in [16], 98.6%; in experiment [17], 117%; in [18], 111%.
`CCCCCCCCCCCCNC(=O)[C@H]1CSC(c2ccsc2)N1` (some centres undefined): the growth in [1] is -44% (active); in experiment [2], 34.3%; in [3], -49.4% (active); in [4], -83.2% (active); in [5], -84.6% (active); in experiment [6], -93.8% (active). Further, the growth in experiment [7] was -66.7% (active); in experiment [8], -86.8% (active); in experiment [9] it was -56.5% (active); in experiment [10], -61.5% (active); in experiment [11], -41.2% (active); in [12], -67.6% (active). Further, the growth in experiment [13] is -98.1% (active); in experiment [14] it was -75.9% (active); in experiment [15] it was -67.5% (active); in experiment [16], -48.3% (active); in experiment [17], 11%; in experiment [18] it was -92.7% (active).
